Test results reported in PubChem BioAssay (NCATS).
Results filed as inconclusive are left out. The source made the active and inactive calls. Unless noted, calls come from the whole dose curve; as a rule, active = well fitted curve in the direction sought with a large enough effect; inconclusive = small, poorly fitted or top-dose-only effect, or another doubt; inactive = no such curve, though single readings can be large; an effect the other way counts as inactive or inconclusive.

How the values were obtained:
[1] = tested on: Zika virus NS2B-NS3 protease (linked construct); experiment: Primary screen NINDS Rhodamine qHTS for Zika virus inhibitors (AID 1347160); note: nearly all actives have a fitted effect of over 55% in size; note: potency is the fitted concentration of half-maximal effect
Method in brief: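 Purified NS2B-NS3 protease with the NS2B hydrophilic domain joined by a flexible linker (25 nM) in 10 mM Tris-HCl pH 8.0, 0.01% Tween 20, preincubated 15 min at RT with compound; Rhodamine110 peptide substrate 1.5 µM; fluorescence change over 15 min; 4-parameter Hill fit.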

[2] = HPAF-II Cancer Cell Toxicity qHTS against the NCATS CANVASS Library (AID 1347346); note: nearly all actives have a fitted effect of over 55% in size; note: potency is the fitted concentration of half-maximal effect
Method in brief: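 Luminescence from CellTiter-Glo, added after 72 h compound exposure and a 15 min room-temperature incubation, served as the viability readout. HPAF-II cells (1000/well) received an 11-point concentration series.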

[3] = OV-SAHO Cancer Cell Toxicity qHTS against the NCATS CANVASS Library (AID 1347348); note: series mostly up to about 38 µM; nearly all actives have a fitted effect of over 55% in size
Method in brief: (§1)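 1000 cells/well; 4 h settle; 11-pnt titration; 72 h, 37 degrees C, 5% CO2; CellTiter-Glo, 15min RT; luminescence read.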

[4] = Panc-1005 Cancer Cell Toxicity qHTS against the NCATS CANVASS Library (AID 1347349); note: series mostly up to about 38 µM; nearly all actives have a fitted effect of over 60% in size
Method in brief: as §1

[5] = U-118MG Cancer Cell Toxicity qHTS against the NCATS CANVASS Library (AID 1347351)
Method in brief: as §1

[6] = A2780 Cisplatin Sensitive Ovarian Cancer Cell Toxicity qHTS against the NCATS CANVASS Library (AID 1347353); note: nearly all actives have a fitted effect of over 60% in size
Method in brief: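 Luminescent ATP content (ATPLite, 10 min at room temperature) served as the read-out after cells had been exposed to compounds for 72 hours at 37 °C. Dosing followed an 11-point concentration series.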

[7] = UWB1.289-WTBRCA1 Cancer Cell Toxicity qHTS against the NCATS CANVASS Library (AID 1347354)
Method in brief: (§2)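 Luminescent ATP read-out (CellTiter-Glo, 15min at room temperature) measures survival after cells face an 11-point compound series for 72 hours at 37 degrees C/5% CO2.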

[8] = HEK-293 Cancer Cell Toxicity qHTS against the NCATS CANVASS Library (AID 1347355); note: series mostly up to about 46 µM; nearly all actives have a fitted effect of over 65% in size
Method in brief: as §2

[9] = HPAF-II 24hr Apoptosis Induction qHTS against the NCATS CANVASS Library (AID 1347356)
Method in brief: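 Luminescent caspase-3/7 signal (DEVD substrate, Caspase-Glo) served as read-out, taken 15 min after reagent addition to HPAF-II cells exposed 24 h to compounds.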

[10] = HEK293 18hr Apoptosis Induction qHTS against the NCATS CANVASS Library (AID 1347357)
Method in brief: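 HEK293 cells (500/well, DMEM + 10% FBS) treated with an 11-point series for 18 h at 37 degrees C. Caspase-3/7 activity read by Caspase-Glo luminescence after 15 min at room temperature.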

[11] = HEK293 24hr Apoptosis Induction qHTS against the NCATS CANVASS Library (AID 1347359)
Method in brief: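 HEK293 cells, 500 per well, exposed to an 11-point compound series for 24 hours at 37 degrees C. Caspase 3/7 activity read by Caspase-Glo luminescence (DEVD substrate) after 15 min at room temperature.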

[12] = HPAF-II 18hr Apoptosis Induction qHTS against the NCATS CANVASS Library (AID 1347360)
Method in brief: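 HPAF-II cells at 500/well were exposed for 18 h at 37 C to an 11-point compound series. Caspase-3/7 activity was read by Caspase-Glo luminescence after 15 min at RT.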

[13] = HEK293 12hr Apoptosis Induction qHTS against the NCATS CANVASS Library (AID 1347361)
Method in brief: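 HEK293 cells (500/well) were exposed to an 11-point qHTS concentration series for 12 hours at 37 degrees C. Caspase-3/7 activity was then read by DEVD-substrate luciferase luminescence after 15 min at room temperature.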

[14] = biological target: Cytochrome P450 3A4 (Homo sapiens) (UniProt P08684); experiment: qHTS Assay for Inhibitors and Substrates of Cytochrome P450 3A4 (AID 884); note: nearly all actives have a fitted effect of over 50% in size; note: potency is the fitted concentration of half-maximal effect
Cytochrome P450 3A4 (Homo sapiens), sequence (P08684 whole entry, looked up): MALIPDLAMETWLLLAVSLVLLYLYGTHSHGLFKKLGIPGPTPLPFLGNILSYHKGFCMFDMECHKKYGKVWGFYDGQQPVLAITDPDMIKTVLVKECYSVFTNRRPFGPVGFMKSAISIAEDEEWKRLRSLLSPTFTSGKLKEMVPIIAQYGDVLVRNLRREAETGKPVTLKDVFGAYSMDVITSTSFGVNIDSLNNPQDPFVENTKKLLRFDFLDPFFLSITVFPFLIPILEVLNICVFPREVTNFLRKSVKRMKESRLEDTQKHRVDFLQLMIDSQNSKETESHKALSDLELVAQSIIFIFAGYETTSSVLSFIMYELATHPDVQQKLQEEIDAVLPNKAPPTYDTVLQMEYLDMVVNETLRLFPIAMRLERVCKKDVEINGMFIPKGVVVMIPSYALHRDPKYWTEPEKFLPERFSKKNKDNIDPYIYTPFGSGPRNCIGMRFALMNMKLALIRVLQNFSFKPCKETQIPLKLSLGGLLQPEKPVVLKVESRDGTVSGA
Method in brief: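 20 nM human CYP3A4 with 25 uM Luciferin-PPXE (at KM) in 200 mM KPO4, preincubated 10 min with compound; NADPH regeneration started a 60 min RT reaction. Luciferin detected by luminescence, normalized to 57 uM ketoconazole as full inhibition.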

[15] = biological target: Cytochrome P450 3A4 (Homo sapiens) (UniProt P08684); experiment: qHTS Assay for Activators of Cytochrome P450 3A4 (AID 885); note: nearly all actives have a fitted effect of over 65% in size; note: potency is the fitted concentration of half-maximal effect
Method in brief: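 Human CYP3A4 (20 nM) with Luciferin-PPXE at 25 uM (its KM) in 200 mM KPO4; 10 min compound preincubation, then NADPH regeneration and 60 min reaction at RT. Luciferin read by luminescence; normalized to 57 uM ketoconazole full inhibition.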

[16] = biological target: Cytochrome P450 2C9 (Homo sapiens) (UniProt P11712); experiment: qHTS Assay for Inhibitors and Substrates of Cytochrome P450 2C9 (AID 883); note: nearly all actives have a fitted effect of over 60% in size; note: potency is the fitted concentration of half-maximal effect
Cytochrome P450 2C9 (Homo sapiens), sequence (P11712 whole entry, looked up): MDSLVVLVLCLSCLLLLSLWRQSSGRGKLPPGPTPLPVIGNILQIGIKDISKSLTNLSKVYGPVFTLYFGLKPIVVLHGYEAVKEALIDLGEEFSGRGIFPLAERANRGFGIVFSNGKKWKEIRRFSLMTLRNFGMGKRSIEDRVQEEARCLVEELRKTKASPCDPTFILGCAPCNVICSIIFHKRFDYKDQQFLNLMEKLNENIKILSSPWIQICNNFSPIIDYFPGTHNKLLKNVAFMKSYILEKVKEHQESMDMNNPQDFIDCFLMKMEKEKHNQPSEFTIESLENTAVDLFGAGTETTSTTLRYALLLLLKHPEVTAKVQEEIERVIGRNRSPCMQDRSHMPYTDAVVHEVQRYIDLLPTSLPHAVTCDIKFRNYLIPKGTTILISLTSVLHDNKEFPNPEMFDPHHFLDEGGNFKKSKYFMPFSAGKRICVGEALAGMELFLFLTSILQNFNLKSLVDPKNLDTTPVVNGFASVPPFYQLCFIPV
Method in brief: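 Human CYP2C9 (10nM) with Luciferin-H at 100uM (its KM) in 25mM KPO4; compound preincubated 10 min at 37C, then NADPH regeneration for 60 min at 37C. Luciferin read by luminescence after detection reagent; normalized to 57uM sulphaphenazole as full inhibition.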

[17] = Stat Signaling Pathway (AID 446; active = well fitted curve in either direction with a large enough effect, not every such curve was filed as active;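 note: ME-180 cervical cancer cells given 40 pM IL-6 alongside compound; SIE-controlled beta-lactamase reporter measured as 460/530 nm FRET emission ratio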)
Method in brief: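 ME-180 cells carrying a SIE-driven beta-lactamase reporter are stimulated with 40 pM IL-6 for 5 h at 37C in the presence of compound. The 460/530 nm FRET substrate ratio is read after 2.5 h at RT. Data are normalised to 300 pM IL-6 and to 125 nM JAK inhibitor controls.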

[18] = qHTS Assay for Identification of Small Molecule Agonists for Thrombopoietin (TPO) Signaling Pathway (AID 917)
Method in brief: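 Murine Ba/F3 cells expressing human TPO receptor and GPIIb-promoter luciferase, IL-3-starved overnight, given compound plus TPO at 26 pM (EC50). After 24 h at 37 C, 5% CO2, luminescence read.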

Measured: Potency

CO[C@@H](/C=C/CC/C=C/C(=O)O)[C@@H](O)[C@H](C)[C@@H](O)/C(C)=C/[C@H](C)C(=O)CCCC1CC(=O)NC(=O)C1
not listed: [14] | [15] | [16] | [17] | [18]
inactive: all other assays above

CNCCc1c[nH]c2ccccc12
not listed: [14] | [15] | [16] | [17] | [18]
inactive: all other assays above

COc1ccc(C23Oc4cc(OC)cc(OC)c4[C@](O)([C@H](c4ccccc4)C2C(=O)NCCCCNC(=O)c2ccccc2)[C@@H]3O)cc1 (some centres undefined)
active: [1] 49.3 µM
not listed: [14] | [15] | [16] | [17] | [18]
inactive: all other assays above

NC(=NCc1ccc(Cl)cc1)SCCCc1cnc[nH]1
inactive: [15]
active: [14] 1.58 µM

CCC[C@H]1CC[C@H]2[C@H](C)CCC[C@H]2N1
not listed: [14] | [15] | [16] | [17] | [18]
inactive: all other assays above

CC(C)n1cnc2c(C(=O)N[C@H]3CN4CCC3CC4)cc(Cl)cc21
active: [16] 0.398 µM | [15] 31.6 µM

C[C@@H](N)Cn1ccc2cc(F)c(Cl)cc21
active: [16] 3.98 µM

O[C@H]1CCCC[C@H]1N1CCC(c2ccccc2)CC1
inactive: [17]

Cc1c(C(=O)c2ccc3ccccc3c2)c2cccc3c2n1[C@H](CN1CCOCC1)CO3
inactive: [16]

O=C(CCCN1CCC2(CC1)C(=O)N(Cc1cccc(F)c1)CN2c1ccccc1)c1ccc(F)cc1
inactive: [15]

C(=C/c1ccccc1)/CN1CCN(CCOC(c2ccccc2)c2ccccc2)CC1
active: [16] 5.01 µM

CNCCc1ccc(O)cc1
not listed: [14] | [15] | [16] | [17] | [18]
inactive: all other assays above

CCOC(=O)c1ncn2c1CN(C)C(=O)c1cc(N=[N+]=[N-])ccc1-2
inactive: [14]

CCCCC1(C2CCCC2)Cc2cc(OCCCC(=O)O)c(Cl)c(Cl)c2C1=O (centres undefined)
inactive: [14]

COC(=O)C1=C2Nc3ccccc3[C@@]23CCN2CC(C(C)=O)C1C[C@H]23 (some centres undefined)
active: [1] 55.3 µM | [2] 9.43 µM
not listed: [14] | [15] | [16] | [17] | [18]
inactive: all other assays above

O=C(Cc1ccc(Cl)c(Cl)c1)N1CCCC[C@H]1CN1CCCC1
active: [14] 7.94 µM
inactive: [15] | [18]

Oc1ccc2c3c1O[C@H]1c4oc5ccccc5c4C[C@]4(O)[C@H](C2)N(CC2CC2)CC[C@@]314
inactive: [18]

CC(C)(C)NC[C@@H](O)COc1cccc2[nH]c(C#N)cc12
inactive: [15]
